In the antibiotic and cytotoxicity screens of Wong et al. (2023):
Hit rate of the full screen: of about 39,000 compounds, about 3,300 (8.5%) were called active. The list comes from a sample in which actives are over-represented; it also holds similar structures and randomly drawn compounds.

What follows are compounds tested on HepG2 (assay: cytotoxicity call (relative viability < 0.9)). Settings: 10 µM.
In the case of `C[C@@H]1CN([C@@H](C)CO)C(=O)c2cc(NC(=O)Nc3ccccc3)ccc2O[C@@H](C)CCCCO[C@@H]1CN(C)Cc1ccccc1`, the cytotoxicity call is reported as “inactive”. `C[C@H](CO)N1C[C@H](C)[C@@H](CN(C)C(=O)Nc2ccc(C(F)(F)F)cc2)Oc2ccc(NC(=O)Nc3ccc(F)cc3)cc2CC1=O` was tested, and the cytotoxicity call was “active”. `C[C@@H]1CN([C@@H](C)CO)C(=O)c2cccc(NC(=O)c3cnccn3)c2O[C@H]1CN(C)C(=O)NC1CCCCC1` was tested, and the cytotoxicity call was “inactive”. With `O=C(C[C@@H]1CC[C@H]2[C@@H](COC[C@@H](O)CN2C(=O)Nc2ccc(C(F)(F)F)cc2)O1)NCCc1ccncc1` the cytotoxicity call was “inactive”. With `Cc1ccc(S(=O)(=O)N(C)C[C@H]2OCCCC[C@H](C)Oc3ccc(NS(=O)(=O)c4ccc(Cl)cc4)cc3C(=O)N([C@@H](C)CO)C[C@@H]2C)cc1` the cytotoxicity call was “active”. In the case of `CC(=O)Nc1ccc(CC(=O)O)cc1`, the cytotoxicity call is reported as “inactive”. `C[C@@H]1CN([C@@H](C)CO)S(=O)(=O)c2ccc(-c3cncnc3)cc2O[C@H]1CN(C)C(=O)Cc1ccccc1` was tested, and the cytotoxicity call was “inactive”. For `C[C@H]1O[C@@H](O[C@H]2CC[C@@]3(C)[C@@H](CC[C@@]4(C)[C@@H]3CC=C3[C@H]5C[C@](C)(C(=O)O)CC[C@]5(C(=O)O[C@H]5O[C@@H](CO)[C@@H](O)[C@@H](O)[C@@H]5O)CC[C@@]34C)[C@@]2(C)CO)[C@@H](O)[C@@H](O[C@H]2O[C@@H](CO)[C@@H](O)[C@@H](O)[C@@H]2O)[C@@H]1O`, the cytotoxicity call was “inactive”. With `C[C@@H]1CN([C@H](C)CO)C(=O)c2cc(C#CCc3ccccc3)cnc2O[C@H]1CN(C)C(=O)C1CCOCC1` the cytotoxicity call was “inactive”. For `CNCCC=C1c2ccccc2CCc2ccccc21.Cl`, the cytotoxicity call was “active”. With `COc1ccc(CN(C)C[C@H]2Oc3c(NS(=O)(=O)c4cn(C)cn4)cccc3C(=O)N([C@H](C)CO)C[C@@H]2C)cc1` the cytotoxicity call was “inactive”. For `C[C@@H]1CN([C@@H](C)CO)C(=O)c2cccc(NC(=O)Nc3cccc4ccccc34)c2O[C@H]1CN(C)S(=O)(=O)c1ccc2ncsc2c1`, the cytotoxicity call was “inactive”. For `O=C(CCCCCCC(=O)Nc1ccc([C@H]2O[C@H](CSc3nc(-c4ccccc4)c(-c4ccccc4)o3)C[C@H](c3ccc(NC(=O)CCCCCCC(=O)NO)cc3)O2)cc1)NO`, the cytotoxicity call was “inactive”. For `Nc1nnc(N)c2ccccc12`, the cytotoxicity call was “inactive”. `Cc1nc2[nH]c(C)c(CCC(=O)O)c(=O)n2n1` was tested, and the cytotoxicity call was “inactive”. For `O=C(C[C@@H]1CC[C@@H](NC(=O)c2cccnc2)[C@H](CO)O1)NCCN1CCCCC1`, the cytotoxicity call was “inactive”. With `CCCNC(=O)N1C[C@]2(CN(C2)S(=O)(=O)c2ccccc2)c2c(n(c3cc(ccc23)OC)C)[C@@H]1CO` the cytotoxicity call was “inactive”. `C[C@@H]1CCCCO[C@@H](CN(C)Cc2ccc(Cl)c(Cl)c2)[C@H](C)CN([C@@H](C)CO)C(=O)c2cc(NC(=O)Nc3ccc(F)cc3)ccc2O1` was tested, and the cytotoxicity call was “inactive”. For `COc1ccc(CN(C)C[C@@H]2OCCCC[C@@H](C)Oc3ccc(NC(=O)Nc4cccc5ccccc45)cc3C(=O)N([C@@H](C)CO)C[C@H]2C)cc1`, the cytotoxicity call was “active”. With `C[C@H](CO)N1C[C@H](C)[C@H](CN(C)C(=O)NC2CCCCC2)OCCCC[C@H](C)Oc2ccc(NC(=O)CCC(F)(F)F)cc2C1=O` the cytotoxicity call was “inactive”. In the case of `CCNC(=S)N1CCCC[C@@H]1CO`, the cytotoxicity call is reported as “inactive”. With `CC(C)NC(=O)N[C@@H]1C=C[C@@H](CC(=O)NCCN2CCCC2)O[C@H]1CO` the cytotoxicity call was “inactive”. In the case of `CCCNC(=O)Nc1ccc2c(c1)C(=O)N(C)C[C@@H](OC)[C@@H](C)CN(C(=O)C1CCOCC1)[C@@H](C)CO2`, the cytotoxicity call is reported as “inactive”. In the case of `C[C@@H]1CN([C@@H](C)CO)C(=O)Cc2cc(NS(=O)(=O)c3cccs3)ccc2O[C@H]1CN(C)S(=O)(=O)c1cccs1`, the cytotoxicity call is reported as “inactive”. For `C[C@H](CO)N1C[C@H](C)[C@H](CN(C)Cc2ccc(Oc3ccccc3)cc2)Oc2ccc(NS(=O)(=O)c3ccc(Cl)cc3)cc2C1=O`, the cytotoxicity call was “inactive”. For `C[C@@H]1CN([C@H](C)CO)C(=O)CCCn2cc(nn2)CO[C@H]1CN(C)S(=O)(=O)c1ccc2ccccc2c1`, the cytotoxicity call was “inactive”. With `C[C@H]1CN([C@@H](C)CO)C(=O)c2cccc(NC(=O)NC3CCCCC3)c2O[C@@H]1CN(C)Cc1ccc(Oc2ccccc2)cc1` the cytotoxicity call was “inactive”. With `C[C@@H]1CN([C@H](C)CO)C(=O)c2cc(NC(=O)C3CCCCC3)ccc2O[C@H]1CN(C)C(=O)Nc1cccc2ccccc12` the cytotoxicity call was “inactive”. With `C[C@H]1CN([C@@H](C)CO)C(=O)c2cccc(NS(=O)(=O)c3cccs3)c2O[C@H]1CN(C)Cc1ccc(Oc2ccccc2)cc1` the cytotoxicity call was “inactive”. In the case of `C[C@@H]1CN([C@@H](C)CO)C(=O)Cc2cc(NC(=O)Nc3ccc(C(F)(F)F)cc3)ccc2O[C@@H]1CN(C)S(C)(=O)=O`, the cytotoxicity call is reported as “inactive”. For `C[C@H]1CCCCO[C@@H](CN(C)C(=O)Nc2ccc(C(F)(F)F)cc2)[C@@H](C)CN([C@@H](C)CO)C(=O)c2cc(NS(=O)(=O)c3ccccc3)ccc2O1`, the cytotoxicity call was “active”. With `Cc1noc(C)c1S(=O)(=O)Nc1cccc2c1O[C@H](CN(C)Cc1ccc(-c3ccccc3)cc1)[C@H](C)CN([C@@H](C)CO)C2=O` the cytotoxicity call was “inactive”. For `COc1ccc(NC(=O)N(C)C[C@H]2Oc3ccc(NS(=O)(=O)c4cn(C)cn4)cc3CC(=O)N([C@@H](C)CO)C[C@H]2C)cc1`, the cytotoxicity call was “inactive”. In the case of `C[C@@H]1CN([C@H](C)CO)C(=O)c2cc(NS(=O)(=O)c3ccc(Cl)cc3)ccc2O[C@H]1CN(C)Cc1ccc(Oc2ccccc2)cc1`, the cytotoxicity call is reported as “active”. In the case of `C[C@H]1CN([C@@H](C)CO)C(=O)c2c(c3ccccc3n2C)-c2ccccc2CO[C@@H]1CN(C)CC1CCCCC1`, the cytotoxicity call is reported as “active”. With `COc1ccc(S(=O)(=O)Nc2ccc3c(c2)C(=O)N([C@H](C)CO)C[C@@H](C)[C@@H](CN(C)Cc2ccc(Oc4ccccc4)cc2)O3)cc1` the cytotoxicity call was “inactive”. With `CC(C)CC(=O)N1CCN(S(C)(=O)=O)CC1` the cytotoxicity call was “inactive”. For `Cc1noc(C)c1NC(=O)Nc1ccc2c(c1)C(=O)N([C@H](C)CO)C[C@H](C)[C@@H](CN(C)S(=O)(=O)c1ccc(Cl)cc1)OCCCC[C@H](C)O2`, the cytotoxicity call was “inactive”. `C[C@@H]1CN([C@@H](C)CO)C(=O)c2cccc(NS(=O)(=O)c3ccccc3)c2O[C@@H]1CN(C)S(=O)(=O)c1cccs1` was tested, and the cytotoxicity call was “inactive”. With `Cc1ccc(S(=O)(=O)N(C)C[C@H]2OCCCC[C@H](C)Oc3ccc(NC(=O)C4CCCCC4)cc3C(=O)N([C@@H](C)CO)C[C@@H]2C)cc1` the cytotoxicity call was “active”. With `COc1ccc(NC(=O)N(C)C[C@@H]2OCc3cnnn3CCCC(=O)N([C@H](C)CO)C[C@H]2C)c(OC)c1` the cytotoxicity call was “inactive”. `C[C@@H]1CN([C@H](C)CO)C(=O)c2cc(NS(=O)(=O)c3ccccc3)ccc2O[C@@H](C)CCCCO[C@H]1CN(C)S(=O)(=O)c1ccc(Cl)cc1` was tested, and the cytotoxicity call was “active”. In the case of `c1ccc(Cn2c(-c3ccc(OC[C@H](C4CCNCC4)n4c(-c5ccccc5)nc5ccccc54)cc3)nc3ccccc32)cc1`, the cytotoxicity call is reported as “active”.
